Several values for one entry are separate records, joined by “and”; a condition that tells them apart may be missing. Identical values can stand only once. Inconclusive results are not listed. A structure can be active in one record and inactive in another. Activity calls are given as the source filed them. Unless noted, calls come from the whole dose curve; as a rule, active = well fitted curve in the direction sought with a large enough effect in the repeat runs; inconclusive = weak or mixed curves; inactive = no such curve, though single readings can be large; an effect the other way counts as inactive or inconclusive.

Assay [1] addresses Luciferin 4-monooxygenase (Photinus pyralis) (UniProt P08659). Briefly: qHTS assay to identify small molecule inhibitors of firefly luciferase (AID 1224835). Note: nearly all actives have a fitted effect of over 25% in size. Note: potency is the fitted concentration of half-maximal effect. Put shortly: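 Inhibition of purified Photinus luciferase is measured by luminescence. Substrate levels (D-luciferin, ATP) sit at their KM values. Each compound is tested in a concentration series.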
In general terms: qHTS replaces the single test concentration by a dilution series.

A short description of assay [2]: qHTS assay to identify small molecule agonists of the constitutive androstane receptor (CAR) signaling pathway - cell viability counter screen (AID 1224836). Note: nearly all actives have a fitted effect of over 45% in size. In outline:
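Viability read-out: CellTiter-Fluor fluorescence after 23 h compound exposure at 37 C/5% CO2 in double-stable HepG2-CYP2B6-hCAR cells, with PK11195 present at 0.75 uM final; compounds tested in 15-point titration.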

Assay [3] is described as follows: qHTS assay to identify small molecule antagonists of the constitutive androstane receptor (CAR) signaling pathway - cell viability counter screen (AID 1224837). Note: nearly all actives have a fitted effect of over 45% in size. In outline:
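Using CellTiter-Fluor, viability is scored in HepG2 cells stably carrying hCAR and a 2.2kb CYP2B6 reporter after 23 hr compound exposure across 15 concentrations, with CITCO present at 50 nM.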

Assay [4] has as its target Nuclear receptor subfamily 1 group I member 3 (Homo sapiens) (UniProt Q14994). Briefly: qHTS assay to identify small molecule antagonists of the constitutive androstane receptor (CAR) signaling pathway (AID 1224838).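 Note: HepG2 cells stably expressing hCAR with CYP2B6 luciferase reporter stimulated by CITCO; nearly all actives have a fitted effect of over 40% in size.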 In outline:
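Reporter luminescence was quantified after 24 h exposure of hCAR/CYP2B6-2.2kb double-stable HepG2 cells to compounds at 15 concentrations in the presence of 50 nM CITCO final.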

Assay [5] shares this target. The assay is described as follows: qHTS assay to identify small molecule agonists of the constitutive androstane receptor (CAR) signaling pathway (AID 1224839).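 For activation: HepG2 cells stably carrying human CAR and a CYP2B6 luciferase reporter.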 Note: nearly all actives have a fitted effect of over 15% in size. Note: potency is the fitted concentration of half-maximal effect. In outline:
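Luminescence read-out (ONE-Glo, 30 min, room temperature) from double-stable HepG2-CYP2B6-hCAR cells exposed 24 h to 15-point compound series in presence of 0.75 uM PK11195 final.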

A short description of assay [6]: qHTS assay to identify small molecule antagonists of the estrogen related receptor signaling pathway with the pleiotropic PPARgamma coactivator (PGC) from Tox21 10K library - cell viability counter screen (AID 1224840; active = well fitted cell-killing curve with a large enough effect in the repeat runs, not every such curve was filed as active; note: nearly all actives have a fitted effect of over 40% in size). Put shortly:
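Here the PGC/ERR cells serve as a cytotoxicity control: they are exposed to compounds for 17.5 hours at 37 C, and live-cell signal is quantified using CellTiter-Fluor fluorescence.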

The nature of assay [7]: qHTS assay to identify small molecule antagonists of the estrogen related receptor signaling pathway with the pleiotropic PPARgamma coactivator (PGC) from Tox21 10K library (AID 1224841; call rule not given here; note: actives are mostly falling curves and most rising ones were filed inactive; nearly all actives have a fitted effect of over 50% in size). In outline: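 Each well held 2,000 PGC/ERR cells, pre-incubated six hours (37 C, 5% CO2). Test substances in DMSO were added by pin tool and left for 18 h at 37 C before luciferase detection by One-Glo.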

Assay [8] concerns the target Thyrotropin receptor (Homo sapiens) (UniProt P16473). The assay is described as follows: qHTS assay to identify small molecule agonists of the thyroid stimulating hormone receptor (TSHR) signaling pathway (AID 1224843; calls by dose curve; note: nearly all actives have a fitted effect of over 45% in size). In outline:
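HEK293 cells stably bearing the thyrotropin receptor were plated at 800 cells/well and challenged with compound (30 min, RT). Accumulated cAMP was quantified via cAMP-d2 competing for cryptate-tagged antibody.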

Assay [9] in a line: qHTS assay to identify small molecule agonists of the hypoxia (HIF-1) signaling pathway - cell viability counter screen (AID 1224844; calls by dose curve; note: nearly all actives have a fitted effect of over 50% in size). Put shortly: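 Multiplexed with the HRE beta-lactamase assay, this viability read used CellTiter-Glo luminescence (30 min, RT) on HRE-bla ME-180 cells treated 17 hrs with compounds in 0.5% dialyzed FBS medium.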
Assay [10] can be described thus: qHTS assay to identify small molecule agonists of H2AX (AID 1224845; active = well fitted activation curve with a large enough effect in the signal ratio in the repeat runs, not every such curve was filed as active; the % refers to the signal ratio). Put shortly:
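Phospho-H2AX Ser139 measured by HTRF (ex 320 nm; em 665 and 620 nm) after 24 hr antibody incubation. Compounds, 15 concentrations, 0.76% DMSO, were applied to CHO-K1 cells for 3hr at 37C before lysis.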

Assay [11] can be described thus: qHTS assay to identify small molecule antagonists of the estrogen related receptor (ERR) signaling pathway from Tox21 library (AID 1224848). Note: nearly all actives have a fitted effect of over 50% in size. In outline:
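Reading was by luminescence 30 min after ONE-Glo addition. Before that, ERR cells at 2,000 per well had rested 6 h at 37 C/5% CO2 and then received pin-tooled compounds in DMSO for 18 h at 37 C.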

Assay [12] in a line: qHTS assay to identify small molecule agonists of the estrogen related receptor (ERR) signaling pathway from Tox21 library (AID 1224849; calls by dose curve; note: nearly all actives have a fitted effect of over 15% in size). The settings on record: ERR reporter cell line, ONE-Glo luciferase, 18 h. In outline:
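Six hours post-seeding at 37 C/5% CO2, ERR cells receive DMSO-solubilised compounds; after 18 h at 37 C, ONE-Glo reagent is applied and luminescence recorded.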

The nature of assay [13]: qHTS RealTime-Glo MT Cell Viability Assay in HepG2 cells - 24 hour (AID 1224867). Note: nearly all actives have a fitted effect of over 50% in size. In outline:
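Real-time, nonlytic viability: 600 HepG2 cells/well mixed with NanoLuc enzyme plus prosubstrate; 5 h settle, compound (DMSO) added by pintool; luminescence monitored over 40 h at 37 C.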

Assay [14] is described as follows: qHTS RealTime-Glo MT Cell Viability Assay in HEK293 cells - 32 hour (AID 1224868). Note: nearly all actives have a fitted effect of over 50% in size. Note: potency is the fitted concentration of half-maximal effect. In outline:
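Cells + reagent dispensed (600 cells/well, HEK293) → 5 h at 37 C/5% CO2 → 23 nL compound in DMSO pinned → 40 h at 37 C → luminescence read at 0, 8, 16, 24, 32, 40 h.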

The nature of assay [15]: A CellTox Green Cytotoxicity Assay to monitor cytotoxicity in HEK293 cells - 0 hour (AID 1224869). Note: nearly all actives have a fitted effect of over 50% in size. In outline: (§1)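 Seeding of HEK293 cells together with cytotoxicity dye preceded a 5 h incubation at 37 C/5% CO2. Test compounds in DMSO were then added and fluorescence monitored across 40 h.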
A short description of assay [16]: qHTS assay to identify small molecule agonists of the estrogen related receptor signaling pathway with the pleiotropic PPARgamma coactivator (PGC) from Tox21 10K library (AID 1224842). Note: nearly all actives have a fitted effect of over 15% in size. Note: potency is the fitted concentration of half-maximal effect. In outline:
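Luminescence from One-Glo (30 min, room temperature) measured after PGC/ERR cells had 18 h at 37 C with pinned compound (23 nL in DMSO). Cells had been seeded at 2,000 per well and pre-incubated 6 h.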

Assay [17] can be described thus: qHTS assay to identify small molecule agonists of the hypoxia (HIF-1) signaling pathway (AID 1224846; active = well fitted activation curve with a large enough effect in the signal ratio in the repeat runs, not every such curve was filed as active; the % refers to the signal ratio). In outline:
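Hypoxia-pathway activation was scored as increased beta-lactamase from an HRE-controlled reporter in ME-180 cells; plated at 2,000 cells per well with 0.5% dialyzed FBS, they were exposed 17 hrs to compounds and then given CCF4-AM.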

A short description of assay [18]: A CellTox Green Cytotoxicity Assay to monitor cytotoxicity in HEK293 cells - 40 hour (AID 1224871). Note: nearly all actives have a fitted effect of over 45% in size. Put shortly:
as §1

Assay [19] is described as follows: qHTS assay to identify small molecule agonists of H2AX - cell viability counter screen (AID 1224847; calls by dose curve;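 note: wild-type CHO-K1 cells; top concentration of the series differs between compounds; nearly all actives have a fitted effect of over 30% in size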). Put shortly: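 CHO-K1 wt, 1000 cells/well, o/n 37C; cpds 15 conc, 3 h 37C, 0.76% DMSO; CellTiter-Glo, 30 min RT, luminescence.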
Assay [20] is described as follows: qHTS RealTime-Glo MT Cell Viability Assay in HepG2 cells - 40 hour (AID 1224870). Note: nearly all actives have a fitted effect of over 50% in size. Put shortly: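 Real-time viability: cells seeded at 600 per well together with NanoLuc and cell-permeant prosubstrate, compounds added after 5 h incubation. Luminescence tracked at 0, 8, 16, 24, 32 and 40 h of exposure.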
% is set by controls: 0 for no effect and ±100 for the full control effect.

Sequence of Luciferin 4-monooxygenase (Photinus pyralis) (P08659 whole entry, looked up): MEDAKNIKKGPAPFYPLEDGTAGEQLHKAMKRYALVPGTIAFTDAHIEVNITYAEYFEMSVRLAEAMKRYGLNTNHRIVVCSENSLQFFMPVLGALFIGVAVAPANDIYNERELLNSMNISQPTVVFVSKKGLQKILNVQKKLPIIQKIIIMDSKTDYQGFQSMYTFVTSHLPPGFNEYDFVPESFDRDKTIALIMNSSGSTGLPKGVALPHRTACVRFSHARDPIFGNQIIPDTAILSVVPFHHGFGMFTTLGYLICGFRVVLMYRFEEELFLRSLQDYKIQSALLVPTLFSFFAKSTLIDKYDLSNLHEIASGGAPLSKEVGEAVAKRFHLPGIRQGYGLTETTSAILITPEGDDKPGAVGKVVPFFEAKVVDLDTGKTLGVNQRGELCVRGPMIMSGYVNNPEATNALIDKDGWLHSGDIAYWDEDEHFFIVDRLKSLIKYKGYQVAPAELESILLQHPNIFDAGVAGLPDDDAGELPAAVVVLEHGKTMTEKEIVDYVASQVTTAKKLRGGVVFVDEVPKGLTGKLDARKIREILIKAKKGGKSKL
Sequence of Nuclear receptor subfamily 1 group I member 3 (Homo sapiens) (Q14994 whole entry, looked up): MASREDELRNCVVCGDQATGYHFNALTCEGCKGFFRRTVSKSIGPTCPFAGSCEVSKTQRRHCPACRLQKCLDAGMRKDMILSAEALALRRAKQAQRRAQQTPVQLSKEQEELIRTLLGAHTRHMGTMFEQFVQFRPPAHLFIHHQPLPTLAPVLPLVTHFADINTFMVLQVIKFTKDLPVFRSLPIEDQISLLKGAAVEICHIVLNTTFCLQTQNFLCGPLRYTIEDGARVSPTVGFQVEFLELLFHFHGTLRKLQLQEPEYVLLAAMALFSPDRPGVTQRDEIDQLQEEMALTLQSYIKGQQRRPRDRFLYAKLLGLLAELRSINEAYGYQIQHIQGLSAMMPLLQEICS
Sequence of Thyrotropin receptor (Homo sapiens) (P16473 whole entry, looked up): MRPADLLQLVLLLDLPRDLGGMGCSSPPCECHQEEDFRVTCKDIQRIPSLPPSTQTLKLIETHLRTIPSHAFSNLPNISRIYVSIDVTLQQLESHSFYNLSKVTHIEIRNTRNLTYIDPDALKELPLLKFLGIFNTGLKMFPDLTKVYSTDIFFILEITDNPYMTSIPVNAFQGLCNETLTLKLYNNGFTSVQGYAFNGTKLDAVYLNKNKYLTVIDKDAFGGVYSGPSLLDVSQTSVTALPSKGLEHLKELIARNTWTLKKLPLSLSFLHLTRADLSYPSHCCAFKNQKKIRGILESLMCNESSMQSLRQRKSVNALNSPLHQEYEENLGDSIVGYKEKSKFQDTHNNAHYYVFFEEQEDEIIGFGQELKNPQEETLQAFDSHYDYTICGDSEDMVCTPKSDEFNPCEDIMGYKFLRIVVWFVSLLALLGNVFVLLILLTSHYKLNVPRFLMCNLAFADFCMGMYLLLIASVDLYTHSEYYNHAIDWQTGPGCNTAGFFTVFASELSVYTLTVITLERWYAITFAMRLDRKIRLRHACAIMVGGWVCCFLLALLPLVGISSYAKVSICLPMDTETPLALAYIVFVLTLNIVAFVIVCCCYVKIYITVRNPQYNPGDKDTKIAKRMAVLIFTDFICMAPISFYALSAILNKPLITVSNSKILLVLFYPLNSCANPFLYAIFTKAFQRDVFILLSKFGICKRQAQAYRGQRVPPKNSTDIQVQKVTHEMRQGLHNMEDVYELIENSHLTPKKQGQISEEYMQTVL

On to `Cc1c(OCC(F)(F)F)ccnc1CS(=O)c1nc2ccccc2[nH]1` (stereo not given), for which the Potency is 35.6 µM (active) and inactive in assay [1]; 30.6 µM (active) and 11.9 µM (active) in assay [5]; 19.5 µM (active) and 10.7 µM (active) in assay [14]. The Potency result in assay [2], in [3], in assay [4], in assay [6], in [7] and in assay [8] was “inactive” throughout. In addition, the Potency result in assay [9], in [11], in assay [13] and in assay [15] was “inactive” in each case. For the same compound, the compound was classed as inactive in assay [10]. Also, the activity change, positive = activation in assay [12] (at 42.5 µM (top of the series)) was -8.69% (active); in [12] (at 92.4 µM (top of the series)) it was -7.88% (inactive).

As for `COC(=O)Nc1nc2ccc(S(=O)c3ccccc3)cc2[nH]1` (stereo not given), the Potency result in assay [1], in assay [2], in assay [3], in assay [4], in [6] and in assay [7] was “inactive” throughout. The Potency entry in assay [9], in [17], in assay [11], in [13], in assay [15] and in assay [18] was “inactive” in each case. Also, the Potency entry was “inactive and 6.68 µM (active)” in [5]; “inactive and 11.9 µM (active)” in assay [16]; 9.76 µM (active) and 952 nM (active) in assay [14]. In addition, the compound was classed as inactive in [10]. Further, the activity change, positive = activation in assay [12] (at 42.5 µM (top of the series)) was 3.15% (active); in assay [12] (at 92.4 µM (top of the series)) it was -9.11% (inactive).

Regarding `COC(=O)CCC(=O)OC`, the Potency entry in assay [1], in assay [2], in [3], in assay [4], in assay [5] and in assay [6] was “inactive” throughout. Also, the Potency entry in assay [7], in assay [16], in [8], in assay [9], in assay [17] and in [19] was “inactive” throughout. Also, the Potency entry in assay [11], in assay [13], in [14], in [15], in assay [20] and in assay [18] was “inactive” each time. Moreover, the activity change, positive = activation in assay [12] (at 92.4 µM (top of the series)) was 8.82% (inactive) and 7.51% (inactive).

In the case of `Cc1cccc(C(=O)O)c1`, the Potency result in assay [1], in assay [2], in [3], in assay [4], in assay [5] and in assay [6] was “inactive” throughout. Also, the Potency entry in [7], in [16], in [8], in assay [9], in assay [17] and in [19] was “inactive” each time. The Potency entry in [11], in [13], in assay [14], in assay [20] and in assay [18] was “inactive” throughout. In addition, the result in assay [10] was inactive. In addition, the activity change, positive = activation in [12] (at 92.4 µM (top of the series)) is 0.909% (inactive) and 9.04% (inactive).

For the compound `CCCCC(CC)COCC1CO1` (stereo not given), the Potency entry in assay [1], in assay [2], in assay [3], in assay [4], in assay [5] and in [6] was “inactive” throughout. For the same compound, the Potency result in assay [7], in assay [16], in assay [8], in [9], in assay [17] and in assay [19] was “inactive” each time. In addition, the Potency result in assay [11], in assay [13], in [14] and in assay [15] was “inactive” throughout. Also, the result in [10] was inactive. For the same compound, the activity change, positive = activation in assay [12] (at 92.4 µM (top of the series)) was 1.35% (inactive) and -0.071% (inactive).

The record behind these values is PubChem BioAssay (Tox21).
